How the values were obtained:
Assay in all cases: protein domain microarray probed with biotinylated miRNA; Domain array: 20 mM Tris-HCl pH 7.4, 200 mM KCl, 0.2 mM EDTA, 0.05% NP40, 2 ug/ul heparin, overnight 4 C. ORF array: PBS pH 7.0 with RNase inhibitor, 100 ng RNA; high values mean tight binding
Conditions in all cases: ssRNA
hnRNP-D0 = hnRNP-D0 (Homo sapiens, UniProt Q14103)
PABPC1L = PABPC1L (Homo sapiens, UniProt Q4VXU2)
NCL = NCL (Homo sapiens, UniProt P19338)
PABPN1 = molecular target: T1, PABPN1 (Homo sapiens, UniProt Q86U42)
T1 sequence: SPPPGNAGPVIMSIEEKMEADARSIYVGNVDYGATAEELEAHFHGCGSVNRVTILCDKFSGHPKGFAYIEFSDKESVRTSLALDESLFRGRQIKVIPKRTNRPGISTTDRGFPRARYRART

CNOT4 = molecular target: T2, CNOT4 (Homo sapiens, UniProt O95628)
T2 sequence: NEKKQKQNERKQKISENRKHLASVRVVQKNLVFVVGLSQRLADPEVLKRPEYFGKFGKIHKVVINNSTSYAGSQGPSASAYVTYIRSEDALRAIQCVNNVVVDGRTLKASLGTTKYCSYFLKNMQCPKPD

CSTF2 = molecular target: T3, CSTF2 (Homo sapiens, UniProt P33240)
T3 sequence: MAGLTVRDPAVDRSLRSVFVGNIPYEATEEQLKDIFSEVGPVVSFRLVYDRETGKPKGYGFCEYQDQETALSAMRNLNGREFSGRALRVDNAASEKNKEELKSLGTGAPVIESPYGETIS

DRBP1(3-4) = molecular target: T4, DRBP1(3-4) (Homo sapiens, UniProt Q8IUH3)
T4 sequence: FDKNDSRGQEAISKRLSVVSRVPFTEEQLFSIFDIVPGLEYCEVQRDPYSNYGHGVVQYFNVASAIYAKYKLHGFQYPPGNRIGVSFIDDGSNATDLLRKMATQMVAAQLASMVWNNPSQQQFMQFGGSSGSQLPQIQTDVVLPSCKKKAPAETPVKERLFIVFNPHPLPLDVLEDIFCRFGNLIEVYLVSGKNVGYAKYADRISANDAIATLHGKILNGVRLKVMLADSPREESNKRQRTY

hnRNP-A/B = hnRNP-A/B (Homo sapiens, UniProt Q99729)
CPSF7 = molecular target: T5, CPSF7 (Homo sapiens, UniProt Q8N684)
T5 sequence: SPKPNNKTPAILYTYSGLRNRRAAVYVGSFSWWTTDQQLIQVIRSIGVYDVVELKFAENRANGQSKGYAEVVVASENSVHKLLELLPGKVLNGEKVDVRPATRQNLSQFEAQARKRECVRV

HNRNPA1L2 = HNRNPA1L2 (Homo sapiens, UniProt Q32P51)
DAZ4 = molecular target: T6, DAZ4 (Homo sapiens, UniProt Q86SG3)
T6 sequence: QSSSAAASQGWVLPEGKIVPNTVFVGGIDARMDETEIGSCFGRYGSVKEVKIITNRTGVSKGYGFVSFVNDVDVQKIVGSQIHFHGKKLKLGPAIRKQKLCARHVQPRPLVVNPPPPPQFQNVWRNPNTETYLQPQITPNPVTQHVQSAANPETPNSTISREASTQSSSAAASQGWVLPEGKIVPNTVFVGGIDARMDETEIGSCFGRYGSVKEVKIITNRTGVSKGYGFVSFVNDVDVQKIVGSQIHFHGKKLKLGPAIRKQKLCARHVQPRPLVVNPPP

hnRNP-M(1-2) = molecular target: T7, hnRNP-M(1-2) (Homo sapiens, UniProt P52272)
T7 sequence: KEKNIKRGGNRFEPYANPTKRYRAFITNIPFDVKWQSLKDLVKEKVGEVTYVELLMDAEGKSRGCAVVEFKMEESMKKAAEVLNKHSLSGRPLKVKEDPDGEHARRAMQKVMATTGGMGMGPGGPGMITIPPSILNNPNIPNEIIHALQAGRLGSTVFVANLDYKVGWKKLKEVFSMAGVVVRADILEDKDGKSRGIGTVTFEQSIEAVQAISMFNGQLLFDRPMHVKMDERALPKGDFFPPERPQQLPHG

hnRNP-A3 = hnRNP-A3 (Homo sapiens, UniProt P51991)
LARP7(2) = molecular target: T8, LARP7(2) (Homo sapiens, UniProt Q4G0J3)
T8 sequence: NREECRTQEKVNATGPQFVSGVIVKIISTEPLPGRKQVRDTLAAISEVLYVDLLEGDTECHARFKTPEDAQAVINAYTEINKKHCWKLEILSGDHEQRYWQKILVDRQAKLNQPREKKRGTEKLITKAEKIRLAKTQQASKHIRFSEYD

hnRNP-A1 = hnRNP-A1 (Homo sapiens, UniProt P09651)
eIF3-delta = eIF3-delta (Homo sapiens, UniProt O75821)
hnRNP-R = molecular target: T9, hnRNP-R (Homo sapiens, UniProt O43390)
T9 sequence: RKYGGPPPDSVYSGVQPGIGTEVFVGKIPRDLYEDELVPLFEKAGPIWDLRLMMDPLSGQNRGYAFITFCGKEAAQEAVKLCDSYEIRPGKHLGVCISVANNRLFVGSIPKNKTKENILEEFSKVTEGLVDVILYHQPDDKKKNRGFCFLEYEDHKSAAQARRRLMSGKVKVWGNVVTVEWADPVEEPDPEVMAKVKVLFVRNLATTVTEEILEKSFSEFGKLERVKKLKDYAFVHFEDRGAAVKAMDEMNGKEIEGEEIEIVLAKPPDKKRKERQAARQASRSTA

LKAP = molecular target: T10, LKAP (Homo sapiens, UniProt Q9Y4F3)
T10 sequence: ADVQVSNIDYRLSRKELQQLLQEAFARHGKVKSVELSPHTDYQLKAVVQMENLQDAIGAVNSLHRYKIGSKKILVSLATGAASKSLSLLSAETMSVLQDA

DAZ1 = molecular target: T11, DAZ1 (Homo sapiens, UniProt Q9NQZ3)
T11 sequence: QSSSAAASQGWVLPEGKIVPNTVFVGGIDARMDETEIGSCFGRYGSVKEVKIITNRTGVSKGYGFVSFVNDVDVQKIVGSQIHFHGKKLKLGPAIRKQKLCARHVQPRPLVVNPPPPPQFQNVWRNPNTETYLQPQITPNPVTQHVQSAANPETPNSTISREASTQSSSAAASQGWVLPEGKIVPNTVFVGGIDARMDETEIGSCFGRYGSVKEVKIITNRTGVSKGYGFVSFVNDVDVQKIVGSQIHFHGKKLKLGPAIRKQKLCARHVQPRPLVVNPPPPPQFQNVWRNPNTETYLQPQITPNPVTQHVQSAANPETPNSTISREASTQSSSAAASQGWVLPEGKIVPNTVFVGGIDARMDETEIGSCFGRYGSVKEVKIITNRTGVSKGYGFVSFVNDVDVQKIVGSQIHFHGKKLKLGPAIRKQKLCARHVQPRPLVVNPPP

G3BP-1 = G3BP-1 (Homo sapiens, UniProt Q13283)
Chain of G3BP-1 (Q13283 320-435): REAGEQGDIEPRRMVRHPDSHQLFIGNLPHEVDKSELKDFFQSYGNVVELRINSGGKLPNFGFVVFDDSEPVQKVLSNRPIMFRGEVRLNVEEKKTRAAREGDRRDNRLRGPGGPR

Chain of HNRNPA1L2 (Q32P51 1-205): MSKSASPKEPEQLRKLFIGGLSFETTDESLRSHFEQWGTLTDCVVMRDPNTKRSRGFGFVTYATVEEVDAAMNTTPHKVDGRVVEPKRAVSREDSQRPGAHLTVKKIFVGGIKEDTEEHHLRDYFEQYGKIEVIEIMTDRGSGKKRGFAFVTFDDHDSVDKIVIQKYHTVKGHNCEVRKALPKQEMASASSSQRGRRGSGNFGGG
Chain of hnRNP-A1 (P09651 1-205): as the sequence (Q32P51 1-205) above, with A5E, T74A, T75R, K171N, P182S, R197S counted along it
Chain of eIF3-delta (O75821 220-320, stated change not applied): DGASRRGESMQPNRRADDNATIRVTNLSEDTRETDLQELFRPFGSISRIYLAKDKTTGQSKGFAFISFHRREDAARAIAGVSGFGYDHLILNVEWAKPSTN
Chain of NCL (P19338 288-670): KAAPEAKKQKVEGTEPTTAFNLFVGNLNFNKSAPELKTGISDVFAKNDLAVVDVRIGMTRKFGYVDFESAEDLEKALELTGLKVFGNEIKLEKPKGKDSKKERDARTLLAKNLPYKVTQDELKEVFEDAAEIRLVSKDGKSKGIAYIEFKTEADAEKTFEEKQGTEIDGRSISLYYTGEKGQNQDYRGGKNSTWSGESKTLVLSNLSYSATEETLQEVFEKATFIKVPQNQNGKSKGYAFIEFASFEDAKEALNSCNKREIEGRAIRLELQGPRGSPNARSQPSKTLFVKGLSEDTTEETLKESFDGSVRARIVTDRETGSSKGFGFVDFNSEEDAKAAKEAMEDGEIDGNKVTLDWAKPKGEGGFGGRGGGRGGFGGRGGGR
Chain of PABPC1L (Q4VXU2 1-390): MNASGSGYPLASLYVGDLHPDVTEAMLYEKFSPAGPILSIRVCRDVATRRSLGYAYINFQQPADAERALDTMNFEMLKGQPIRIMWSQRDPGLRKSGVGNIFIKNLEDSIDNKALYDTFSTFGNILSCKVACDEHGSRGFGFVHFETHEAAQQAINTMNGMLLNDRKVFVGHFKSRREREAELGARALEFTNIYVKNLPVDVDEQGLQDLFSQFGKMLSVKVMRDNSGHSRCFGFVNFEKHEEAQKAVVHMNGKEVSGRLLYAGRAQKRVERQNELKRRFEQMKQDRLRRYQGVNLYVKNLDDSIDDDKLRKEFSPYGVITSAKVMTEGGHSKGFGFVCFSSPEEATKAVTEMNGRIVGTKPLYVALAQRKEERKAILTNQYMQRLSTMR
Chain of hnRNP-D0 (Q14103 80-280): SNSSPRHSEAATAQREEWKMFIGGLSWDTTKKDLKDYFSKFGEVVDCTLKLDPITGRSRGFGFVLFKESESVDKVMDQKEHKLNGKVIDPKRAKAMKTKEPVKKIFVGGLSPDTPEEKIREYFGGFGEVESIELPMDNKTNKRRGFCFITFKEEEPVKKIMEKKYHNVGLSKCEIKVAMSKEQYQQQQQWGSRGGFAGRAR
Chain of hnRNP-A/B (Q99729 50-250): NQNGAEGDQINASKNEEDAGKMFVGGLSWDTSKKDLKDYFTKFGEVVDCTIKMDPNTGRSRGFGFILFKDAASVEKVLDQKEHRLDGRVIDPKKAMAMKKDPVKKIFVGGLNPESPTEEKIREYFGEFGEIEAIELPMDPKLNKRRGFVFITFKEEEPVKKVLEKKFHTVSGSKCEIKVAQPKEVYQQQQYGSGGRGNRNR
Chain of hnRNP-A3 (P51991 15-225): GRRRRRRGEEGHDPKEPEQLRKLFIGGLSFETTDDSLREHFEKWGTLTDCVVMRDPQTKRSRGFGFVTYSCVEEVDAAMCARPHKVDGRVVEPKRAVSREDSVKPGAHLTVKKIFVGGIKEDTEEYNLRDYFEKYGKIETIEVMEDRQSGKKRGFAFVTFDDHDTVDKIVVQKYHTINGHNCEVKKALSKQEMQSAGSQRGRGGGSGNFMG

Row | Sequence | binding signal (hnRNP-D0) [fluorescence intensity] | binding signal (PABPC1L) [fluorescence intensity] | binding signal (NCL) [fluorescence intensity] | binding signal (PABPN1) [fluorescence intensity] | binding signal (CNOT4) [fluorescence intensity] | binding signal (CSTF2) [fluorescence intensity] | binding signal (DRBP1(3-4)) [fluorescence intensity] | binding signal (hnRNP-A/B) [fluorescence intensity] | binding signal (CPSF7) [fluorescence intensity] | binding signal (HNRNPA1L2) [fluorescence intensity] | binding signal (DAZ4) [fluorescence intensity] | binding signal (hnRNP-M(1-2)) [fluorescence intensity] | binding signal (hnRNP-A3) [fluorescence intensity] | binding signal (LARP7(2)) [fluorescence intensity] | binding signal (hnRNP-A1) [fluorescence intensity] | binding signal (eIF3-delta) [fluorescence intensity] | binding signal (hnRNP-R) [fluorescence intensity] | binding signal (LKAP) [fluorescence intensity] | binding signal (DAZ1) [fluorescence intensity] | binding signal (G3BP-1) [fluorescence intensity]
1 | AGAGGUAGUAGGUUGCAUAGUU | 1690 ± 40.2 | 1740 ± 116 | 3640 ± 50 | 3510 ± 43.1 | 230 ± 7.35 | 1640 ± 152 | 63.1 ± 5.42 | 1830 ± 93.1 | 48.3 ± 8.88 | 630 ± 43.3 | 934 ± 29.1 | 1710 ± 32.8 | 2440 ± 28.8 | 400 ± 39.4 | 62.9 ± 11.7 | 231 ± 8.61 | 362 ± 6.89 | 41.4 ± 3.31 | 814 ± 10.2 | 1220 ± 45.7
2 | UGAGGUAGUAGGUUGUAUGGUU | 1386 ± 9.72 | 1355 ± 13.5 | 2733 ± 6.99 | 2730 ± 37.5 | 263.8 ± 1.66 | 877 ± 50.3 | 95.6 ± 13.4 | 1148 ± 9.7 | 58.9 ± 3.79 | 644 ± 46.8 | 778 ± 25.6 | 1452 ± 3.71 | 1730 ± 33.6 | 511 ± 8.38 | 74.6 ± 1.05 | 262 ± 21.2 | 666 ± 24.3 | 65.2 ± 2.55 | 673 ± 9.53 | 1240 ± 13.5
3 | UGAGGUAGUAGGUUGUAUAGUU | 580 ± 40.2 | 626 ± 62.6 | 1458 ± 3.11 | 2100 ± 89.2 | 73.77 ± 0.226 | 546 ± 37.1 |  | 453 ± 6.64 | 21.4 ± 4.04 | 226 ± 23.1 | 215 ± 41.8 | 581.3 ± 5.61 | 952 ± 63 | 179 ± 11.7 | 22 ± 6.92 | 80.4 ± 7.03 | 109 ± 5.8 |  | 193 ± 22.1 | 286 ± 21.3
4 | UGAGGUAGUAGGUUGUGUGGUU | 1275 ± 12.6 | 1150 ± 102 | 2320 ± 38.6 | 2208 ± 3.21 | 448 ± 8.85 | 1760 ± 71.7 | 117 ± 36.4 | 1294 ± 7.55 | 106 ± 4.55 | 551 ± 58 | 843.32 ± 0.516 | 1470 ± 31 | 1660 ± 31.6 | 632 ± 5.09 | 77.3 ± 27.2 | 338 ± 7.23 | 693 ± 1.68 | 91.94 ± 0.665 | 709 ± 20.1 | 1380 ± 17
5 | CAGUGCAAUGAUGAAAGGGCAU | 338 ± 13.6 | 990.7 ± 2.47 | 2833 ± 25.8 | 2170 ± 30.4 | 235.49 ± 0.198 | 484 ± 5.24 | 77 ± 15.6 | 1111 ± 3.46 | 47.8 ± 6.69 | 236 ± 20 | 178.74 ± 0.0495 | 946.9 ± 2.02 | 1370 ± 25 | 288 ± 8.61 | 40.7 ± 3.35 | 113 ± 14 | 113 ± 6.25 | 37.5 ± 1.56 | 153 ± 10.6 | 1860 ± 70.5
6 | UAGCUUAUCAGACUGAUGUUGA | 106 ± 5.55 | 126 ± 31.5 | 1820 ± 62.5 | 329 ± 38.4 | 35.05 ± 0.099 | 142 ± 42.3 |  | 108 ± 7.62 |  |  | 570 ± 34.9 | 584 ± 19 | 80.5 ± 23 | 66.2 ± 4.35 |  | 20.5 ± 2.47 |  |  | 550 ± 15.3 | 219 ± 29.7

Reference: publication PMC11574364
